Test systems include HCT-15 colon; HT29 colon; SNB-75 CNS; SNB-19 CNS; U251 CNS; PC-3 prostate; SK-MEL-5 melanoma; UACC-62 melanoma; LOX IMVI melanoma; SK-MEL-28 melanoma; SK-MEL-2 melanoma; EKVX NSCLC; SN12C renal; UO-31 renal; TK-10 renal; CAKI-1 renal; CCRF-CEM leukemia; MOLT-4 leukemia; A498 renal; ACHN renal.
What all share (experiment): NCI-60 one-dose screen, 48 h (100 = growth as untreated, 0 = no growth, -100 = all killed)
What all share (conditions): 10 µM unless noted

Consider nine compounds from PubChem BioAssay (NCI).

About 83,000 compounds went through this panel and 20% of them were active in at least one assay; those are over-represented in the sample as a whole.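 Note: values are percent growth. 100 is the growth of untreated cells, values between 100 and 0 indicate rising inhibition; between -100 and 0 indicates cell death.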 Unmarked numbers belong to inactive results. The source made the active and inactive calls. Rule for the calls: active = growth percent below 10; inactive = the rest.

In the case of `CCCCOc1ccc(/C=N/Nc2cc(C)nc3ccc(Cl)cc23)cc1`, the growth was -80.3% (active) in the test on HCT-15 colon; -49.8% (active) in the test on HT29 colon; 17% with SNB-75 CNS; 20.7% in the test with SNB-19 CNS; -82.1% (active) in the test with U251 CNS; 20.6% in the test with PC-3 prostate. In addition, the growth in the test with SK-MEL-5 melanoma was 71.8%; with UACC-62 melanoma, 77.8%; with LOX IMVI melanoma, -94.7% (active); in the test with SK-MEL-28 melanoma, -89.5% (active); in the test with SK-MEL-2 melanoma it was 67.6%; in the test on EKVX NSCLC it was 60%. The growth in the test with SN12C renal was -81.6% (active); in the test on UO-31 renal, -96.1% (active); with TK-10 renal, 36.8%; in the test on CAKI-1 renal, 35.1%; with CCRF-CEM leukemia it was -5.7% (active); with MOLT-4 leukemia, -36.9% (active).

Regarding `O=C(N/N=C/c1ccncc1)c1ccccc1Nc1cccc(C(F)(F)F)c1`, the growth with HCT-15 colon was 74.2%; with HT29 colon, 99.3%; in the test on SNB-75 CNS it was 75.8%; in the test on SNB-19 CNS it was 72.2%; in the test with U251 CNS it was 86.9%; in the test with PC-3 prostate it was 75.8%. Further, the growth is 76% with SK-MEL-5 melanoma; 81% in the test with UACC-62 melanoma; 70.5% in the test with LOX IMVI melanoma; 94.9% in the test with SK-MEL-28 melanoma; 99.3% in the test with SK-MEL-2 melanoma; 91.7% in the test with EKVX NSCLC. Moreover, the growth in the test on SN12C renal was 90.8%; with UO-31 renal, 60.9%; in the test with TK-10 renal, 102%; in the test with CAKI-1 renal it was 117%; in the test on A498 renal it was 71.9%; in the test with MOLT-4 leukemia it was 72.2%.

For the compound `O=C(N=Nc1c(O)[nH]c2ccc(F)cc12)c1cc2ccccc2[nH]1`, the growth with HCT-15 colon is 96%; in the test with HT29 colon, 109%; in the test with SNB-75 CNS, 99.6%; in the test on SNB-19 CNS, 97.7%; with U251 CNS, 94.7%; in the test with PC-3 prostate, 103%. In addition, the growth with SK-MEL-5 melanoma is 99.7%; in the test on UACC-62 melanoma, 96.1%; with LOX IMVI melanoma, 97.3%; in the test on SK-MEL-28 melanoma, 110%; with SK-MEL-2 melanoma it was 91%; with EKVX NSCLC, 89%. The growth in the test with SN12C renal is 91.2%; with UO-31 renal, 76.2%; with TK-10 renal it was 106%; in the test with CAKI-1 renal it was 80.7%; with CCRF-CEM leukemia, 99.5%; in the test on MOLT-4 leukemia, 99.2%.

Turning to `CCN(CC)CCCC(C)Nc1c2c(nc3ccc(OC)cc13)CCCC2` (stereo unspecified), the growth in the test on HCT-15 colon was 100%; in the test with HT29 colon it was 79.4%; in the test on SNB-75 CNS, 72.8%; with SNB-19 CNS, 100%; in the test on U251 CNS, 105%; with PC-3 prostate, 98.6%. Besides, the growth with SK-MEL-5 melanoma was 105%; in the test with UACC-62 melanoma it was 103%; in the test on LOX IMVI melanoma it was 87.5%; with SK-MEL-28 melanoma, 101%; in the test on SK-MEL-2 melanoma it was 128%; with EKVX NSCLC, 91.2%. The growth in the test on SN12C renal is 84.4%; in the test with UO-31 renal it was 76.6%; in the test with TK-10 renal, 111%; with CAKI-1 renal, 93.7%; in the test on A498 renal, 73.5%; with CCRF-CEM leukemia, 95.5%. Moreover, the growth in the test with MOLT-4 leukemia was 94.7%.

As for `O=C1Nc2c(ccc(Cl)c2Cl)/C1=C/c1ccccn1`, the growth was 70.9% in the test on HCT-15 colon; 78.5% in the test on HT29 colon; 84.6% with SNB-75 CNS; 84.5% in the test on SNB-19 CNS; 85% in the test on U251 CNS; 75.2% with PC-3 prostate. Besides, the growth was 83.1% in the test with SK-MEL-5 melanoma; 70.5% with UACC-62 melanoma; 43.9% in the test with LOX IMVI melanoma; 105% with SK-MEL-28 melanoma; 104% in the test with SK-MEL-2 melanoma; 62.3% in the test with EKVX NSCLC. The growth with SN12C renal is 97%; in the test with UO-31 renal, 73.3%; in the test with TK-10 renal, 120%; with CAKI-1 renal, -1.32% (active); in the test with A498 renal, 110%; with CCRF-CEM leukemia, 23.2%.

`CN(C)c1ccc(-c2c(C#N)c(N)n3nc(N)c(C#N)c3c2C#N)cc1`: the growth in the test on HCT-15 colon was 81.8%; with HT29 colon it was 83.5%; with SNB-75 CNS, 88.5%; in the test on SNB-19 CNS, 95.4%; in the test on U251 CNS, 90.1%; in the test with PC-3 prostate it was 76.6%. Moreover, the growth with SK-MEL-5 melanoma was 71.1%; with UACC-62 melanoma it was 113%; in the test on LOX IMVI melanoma, 8.51% (active); with SK-MEL-28 melanoma it was 96.3%; in the test on SK-MEL-2 melanoma, 88.3%; with EKVX NSCLC it was 76.5%. Besides, the growth was 72.3% in the test on SN12C renal; 75.5% in the test with UO-31 renal; 82.4% in the test on TK-10 renal; 86.5% in the test on ACHN renal; 106% in the test on A498 renal; 94% in the test with CCRF-CEM leukemia. For the same compound, the growth in the test with MOLT-4 leukemia was 90%.

As to `Nc1nnc2cc(Cl)ccc2n1`, the growth is 94.2% with HCT-15 colon; 119% in the test with HT29 colon; 91.6% with SNB-75 CNS; 104% in the test with SNB-19 CNS; 98.4% in the test with U251 CNS; 77% in the test with PC-3 prostate. For the same compound, the growth was 102% in the test with SK-MEL-5 melanoma; 93.1% in the test on UACC-62 melanoma; 87.9% in the test with LOX IMVI melanoma; 114% in the test with SK-MEL-28 melanoma; -25.9% (active) in the test on SK-MEL-2 melanoma; 112% in the test on EKVX NSCLC. Further, the growth is 90.1% in the test with SN12C renal; 89.8% in the test on UO-31 renal; 89.9% in the test with ACHN renal; 112% in the test with CAKI-1 renal; 54% in the test on A498 renal; 87.7% with CCRF-CEM leukemia. In addition, the growth in the test with MOLT-4 leukemia was 111%.

On to `CN1CCN(C(=O)[C@]2(C)CC[C@]3(C)CC[C@]4(C)C(=CC(=O)[C@@H]5[C@@]6(C)CCC(=O)NC(C)(C)[C@@H]6CC[C@]54C)[C@@H]3C2)CC1`, for which the growth in the test with HCT-15 colon is 94.6%; in the test on HT29 colon it was 86.9%; in the test on SNB-75 CNS it was 73.7%; with SNB-19 CNS it was 97.8%; in the test with U251 CNS it was 86.7%; in the test on PC-3 prostate, 88.8%. Moreover, the growth with SK-MEL-5 melanoma was 88.8%; with UACC-62 melanoma, 97.3%; with LOX IMVI melanoma it was 84.6%; in the test on SK-MEL-28 melanoma it was 101%; with SK-MEL-2 melanoma it was 100%; in the test with EKVX NSCLC, 93.9%. Also, the growth is 90.4% in the test on SN12C renal; 71.8% with UO-31 renal; 105% in the test with TK-10 renal; 95.8% in the test with CAKI-1 renal; 102% with A498 renal; 93.2% with CCRF-CEM leukemia. Besides, the growth in the test with MOLT-4 leukemia is 85.6%.

For the compound `N#Cc1c(Nc2ccccc2)nn2cc(-c3nc4ccccc4s3)c(N)nc12`, the growth in the test with HCT-15 colon is 71%; in the test with HT29 colon, 81.8%; in the test on SNB-75 CNS it was 55.9%; with SNB-19 CNS, 76.5%; with U251 CNS it was 84.2%; with PC-3 prostate, 73.4%. In addition, the growth with SK-MEL-5 melanoma is 67.6%; with UACC-62 melanoma, 66.8%; in the test on LOX IMVI melanoma, 67.9%; in the test on SK-MEL-28 melanoma, 68.7%; in the test on SK-MEL-2 melanoma, 97.5%; in the test with EKVX NSCLC, 71.9%. In addition, the growth with SN12C renal is 89.6%; with UO-31 renal it was 83.4%; with TK-10 renal it was 107%; in the test on CAKI-1 renal it was 82.6%; with CCRF-CEM leukemia, 79.2%; with MOLT-4 leukemia, 93.7%.
